This note sets out measurements from PubChem BioAssay (NCI).

SMILES strings stand for the structures. Compounds without any hit were thinned out: in the full panel of roughly 79,000, 15% have a hit. A number with no mark means an inactive call. The source made the active and inactive calls. Rule as the data show it: active = growth inhibition above about 70%; inactive = the rest.

Test [1] in a line: NCI Yeast Anticancer Drug Screen. Data for the rad50 strain (AID 155).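 Also: 0% = growth of vehicle-only cultures of the same strain.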 Particulars: S. cerevisiae rad50 strain growth inhibition, stronger effect = higher value. In a few lines:
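Cells are treated with compound, grown, and their growth is then scored against vehicle-only cultures of the same repair-deficient yeast strain.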

The nature of test [2]: NCI Yeast Anticancer Drug Screen. Data for the mec2-1 strain (AID 157). As to conditions: S. cerevisiae mec2-1 strain, stronger effect = higher value. In a few lines:
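Vehicle-treated cultures served as reference for growth inhibition of compound-exposed mec2-1 yeast.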

A short description of test [3]: NCI Yeast Anticancer Drug Screen. Data for the sgs1 mgt1 strain (AID 161).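 Also: 0% = growth of cultures given vehicle only.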 As to conditions: S. cerevisiae sgs1 mgt1 strain, stronger effect = higher value. In a few lines:
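Mutant yeast exposed to compound; growth scored against vehicle-only wells.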

The nature of test [4]: NCI Yeast Anticancer Drug Screen. Data for the cln2 rad14 strain (AID 165).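 Also: 0% = growth equal to vehicle treated cultures.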 As to conditions: S. cerevisiae cln2 rad14 strain, stronger effect = higher value. In a few lines:
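Each compound was tested on cln2 rad14 yeast. Inhibition of growth was calculated against vehicle-exposed controls.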

The nature of test [5]: NCI Yeast Anticancer Drug Screen. Data for the bub3 strain (AID 167). As to conditions: S. cerevisiae bub3 mutant strain, stronger effect = higher value. In a few lines:
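Part of a panel of yeast mutants defective in DNA damage repair or cell cycle regulation. Each strain is grown with compound, and inhibition is calculated relative to solvent-treated cultures.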

Test [6] can be described thus: NCI Yeast Anticancer Drug Screen. Data for the mlh1 rad18 strain (AID 175). As to conditions: S. cerevisiae mlh1 rad18 strain growth inhibition, stronger effect = higher value. In a few lines: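 Vehicle-treated cultures served as the reference for growth inhibition in a yeast strain carrying DNA damage repair alterations exposed to each compound.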
Where [7] appears, read: at 5.0 µM (retest, dose inferred, filed as 0.5).
The mark [8] stands for this setting: at 50.0 µM (retest, dose inferred, filed as 5.0).

In the case of `CCc1cccc(C(C)(C)C)c1NC(=S)N/C=C(\C#N)C(=O)c1ccc2ccccc2c1`, the growth inhibition in test [1] (setting [7]) is -5%; in test [1] (setting [8]) it was 34%; in test [1] (at 50.0 µM) it was 67.4%; in test [2] (setting [7]), -26%; in test [2] (setting [8]), 25%; in test [2] (at 50.0 µM), 35.5%. Moreover, the growth inhibition in test [3] (setting [7]) was -8%; in test [3] (setting [8]), 22%; in test [3] (at 50.0 µM), 70.7% (active); in test [4] (setting [7]), -18%; in test [4] (setting [8]), 8%; in test [4] (at 50.0 µM), 29.3%. Moreover, the growth inhibition in test [5] (setting [7]) is -17%; in test [5] (setting [8]), 18%; in test [5] (at 50.0 µM), 63.9%; in test [6] (setting [7]), -6%; in test [6] (setting [8]) it was 38%; in test [6] (at 50.0 µM), 65.2%.
On to `N#CSC#Cc1ccc(C#CSC#N)cc1`, for which the growth inhibition is 100% (active) in test [1] (setting [7]); 98% (active) in test [1] (setting [8]); 30.6% in test [1] (at 50.0 µM); 100% (active) in test [2] (setting [7]); 96% (active) in test [2] (setting [8]); 84.5% (active) in test [2] (at 50.0 µM). The growth inhibition in test [3] (setting [7]) was 100% (active); in test [3] (setting [8]), 97% (active); in test [3] (at 50.0 µM), 85% (active); in test [4] (setting [7]), 99% (active); in test [4] (setting [8]), 97% (active); in test [4] (at 50.0 µM) it was 87.5% (active). For the same compound, the growth inhibition in test [5] (setting [7]) was 99% (active); in test [5] (setting [8]) it was 98% (active); in test [5] (at 50.0 µM), 88.3% (active); in test [6] (setting [7]) it was 100% (active); in test [6] (setting [8]), 98% (active); in test [6] (at 50.0 µM), 89.2% (active).
For `CCC(C)(O)C#Cc1ccc(C)nc1` (stereo not given), the growth inhibition in test [1] (setting [7]) is 2%; in test [1] (setting [8]) it was 6%; in test [1] (at 50.0 µM) it was 16.1%; in test [2] (setting [7]), 0%; in test [2] (setting [8]), 3%; in test [2] (at 50.0 µM) it was 9.4%. The growth inhibition in test [3] (setting [7]) was -2%; in test [3] (setting [8]), 2%; in test [3] (at 50.0 µM), 7.7%; in test [4] (setting [7]), 0%; in test [4] (setting [8]), -1%; in test [4] (at 50.0 µM), 14.5%. For the same compound, the growth inhibition was 1% in test [5] (setting [7]); -1% in test [5] (setting [8]); 13.8% in test [5] (at 50.0 µM); -12% in test [6] (setting [7]); 4% in test [6] (setting [8]); 0.4% in test [6] (at 50.0 µM).
With `O=C(CN1CCCCC1)c1ccc(/C=C/c2ccc(Cl)cc2)cc1`, the growth inhibition is 7% in test [1] (setting [7]); 98% (active) in test [1] (setting [8]); 98.6% (active) in test [1] (at 50.0 µM); 4% in test [2] (setting [7]); 99% (active) in test [2] (setting [8]); 98.4% (active) in test [2] (at 50.0 µM). The growth inhibition is 12% in test [3] (setting [7]); 98% (active) in test [3] (setting [8]); 97.1% (active) in test [3] (at 50.0 µM); -20% in test [4] (setting [7]); 75% (active) in test [4] (setting [8]); 97.5% (active) in test [4] (at 50.0 µM). Also, the growth inhibition in test [5] (setting [7]) was -13%; in test [5] (setting [8]), 99% (active); in test [5] (at 50.0 µM), 96.8% (active); in test [6] (setting [7]) it was 21%; in test [6] (setting [8]), 99% (active); in test [6] (at 50.0 µM), 98.1% (active).
In the case of `N#Cc1c(-c2ccc(Cl)cc2)c(C#N)c(=O)n(NS(=O)(=O)c2ccccc2)c1S`, the growth inhibition was 51% in test [1] (setting [7]); 83% (active) in test [1] (setting [8]); 39.6% in test [1] (at 50.0 µM); 29% in test [2] (setting [7]); 78% (active) in test [2] (setting [8]); 86.2% (active) in test [2] (at 50.0 µM). The growth inhibition was 30% in test [3] (setting [7]); 93% (active) in test [3] (setting [8]); 81.3% (active) in test [3] (at 50.0 µM); 46% in test [4] (setting [7]); 63% in test [4] (setting [8]); 19.4% in test [4] (at 50.0 µM). Besides, the growth inhibition in test [5] (setting [7]) was 50%; in test [5] (setting [8]), 88% (active); in test [5] (at 50.0 µM) it was 70.8% (active); in test [6] (setting [7]) it was 36%; in test [6] (setting [8]), 71% (active); in test [6] (at 50.0 µM) it was 77.5% (active).
For the compound `N#CSc1ccc(Nc2ccc(SC#N)cc2)cc1`, the growth inhibition in test [1] (setting [7]) is 98% (active); in test [1] (setting [8]) it was 98% (active); in test [1] (at 50.0 µM), 98.4% (active); in test [2] (setting [7]), 99% (active); in test [2] (setting [8]), 99% (active); in test [2] (at 50.0 µM), 97.6% (active). The growth inhibition in test [3] (setting [7]) was 99% (active); in test [3] (setting [8]), 99% (active); in test [3] (at 50.0 µM), 98.4% (active); in test [4] (setting [7]) it was 99% (active); in test [4] (setting [8]), 98% (active); in test [4] (at 50.0 µM), 97.7% (active). Besides, the growth inhibition in test [5] (setting [7]) was 98% (active); in test [5] (setting [8]) it was 97% (active); in test [5] (at 50.0 µM) it was 98.2% (active); in test [6] (setting [7]), 99% (active); in test [6] (setting [8]), 94% (active); in test [6] (at 50.0 µM) it was 97.8% (active).
For the compound `CC12CCC(C(Br)(Br)C1=O)C2(C)C` (stereo not given), the growth inhibition is 29% in test [1] (setting [7]); 60% in test [1] (setting [8]); 40.6% in test [1] (at 50.0 µM); 17% in test [2] (setting [7]); 46% in test [2] (setting [8]); 59.4% in test [2] (at 50.0 µM). Besides, the growth inhibition in test [3] (setting [7]) was 26%; in test [3] (setting [8]) it was 56%; in test [3] (at 50.0 µM), 72.1% (active); in test [4] (setting [7]), 22%; in test [4] (setting [8]), 41%; in test [4] (at 50.0 µM) it was 30.5%. The growth inhibition was 18% in test [5] (setting [7]); 74% (active) in test [5] (setting [8]); 86.8% (active) in test [5] (at 50.0 µM); 16% in test [6] (setting [7]); 68% in test [6] (setting [8]); 88.7% (active) in test [6] (at 50.0 µM).
For `CCCCC1(CC)COC(c2ccccc2OC)OC1` (stereo not given), the growth inhibition in test [1] (setting [7]) is -6%; in test [1] (setting [8]), 88% (active); in test [1] (at 50.0 µM), -28.4%; in test [2] (setting [7]), -5%; in test [2] (setting [8]) it was 88% (active); in test [2] (at 50.0 µM), 2.45%. Also, the growth inhibition is -1% in test [3] (setting [7]); 81% (active) in test [3] (setting [8]); 5.5% in test [3] (at 50.0 µM); -9% in test [4] (setting [7]); 65% in test [4] (setting [8]); -9.85% in test [4] (at 50.0 µM). Also, the growth inhibition in test [5] (setting [7]) is 31%; in test [5] (setting [8]), 92% (active); in test [5] (at 50.0 µM), 76.5% (active); in test [6] (setting [7]) it was -2%; in test [6] (setting [8]), 87% (active); in test [6] (at 50.0 µM), -17.2%.
Consider `N=C1C=CC(=C(c2ccc(N)cc2)c2ccc(N)cc2)C=C1`, for which the growth inhibition in test [1] (setting [7]) is -2%; in test [1] (setting [8]), 99% (active); in test [1] (at 50.0 µM), 98.8% (active); in test [2] (setting [7]), 24%; in test [2] (setting [8]), 98% (active); in test [2] (at 50.0 µM), 98.5% (active). Moreover, the growth inhibition was 8% in test [3] (setting [7]); 97% (active) in test [3] (setting [8]); 97.8% (active) in test [3] (at 50.0 µM); -15% in test [4] (setting [7]); 93% (active) in test [4] (setting [8]); 96.8% (active) in test [4] (at 50.0 µM). Besides, the growth inhibition in test [5] (setting [7]) is 12%; in test [5] (setting [8]) it was 98% (active); in test [5] (at 50.0 µM), 98.3% (active); in test [6] (setting [7]), -4%; in test [6] (setting [8]), 97% (active); in test [6] (at 50.0 µM) it was 97.4% (active).
For `O=P(Nc1ccccc1)(OCc1ccccc1)OCc1ccccc1`, the growth inhibition was -4% in test [1] (setting [7]); 98% (active) in test [1] (setting [8]); 98.5% (active) in test [1] (at 50.0 µM); 12% in test [2] (setting [7]); 99% (active) in test [2] (setting [8]); 94.7% (active) in test [2] (at 50.0 µM). Further, the growth inhibition in test [3] (setting [7]) is -4%; in test [3] (setting [8]), 99% (active); in test [3] (at 50.0 µM), 98.8% (active); in test [4] (setting [7]), 13%; in test [4] (setting [8]), 99% (active); in test [4] (at 50.0 µM), 67%. Moreover, the growth inhibition was 0% in test [5] (setting [7]); 99% (active) in test [5] (setting [8]); 40.8% in test [5] (at 50.0 µM); 5% in test [6] (setting [7]); 99% (active) in test [6] (setting [8]); 99.1% (active) in test [6] (at 50.0 µM).
